HEK293 tox = HEK 293 cell cytotoxicity. Potency, µM (series often up to 115 µM), for the others: at the top dose activity change, negative = cytotoxicity, usual class: inhibitors. 94,000 tested, 6.6% active. AID 1345083. HEK 293 viability, ATP luminescence (CellTiter-Glo), 48-72 h; further: potency means the concentration at half of the fitted maximal effect; nearly all actives have a fitted effect of over 60% in size
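ATP-coupled CellTiter-Glo luminescence served as viability read-out, recorded 10 min after reagent addition at room temperature. HEK 293 cells, 250 cells/well, had been incubated with pintool-transferred compound for 48 or 72 hr at 37 degree Celsius.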
SNCA viab count = counter-screen for SNCA expression inhibitors: cell viability. 150,000 tested, 0.12% active. Potency, µM (doses to about 57.1 µM), for inactives: at the top dose activity change, negative = cytotoxicity, most hits filed as cytotoxic. AID 1671193. HEK-293-SNCA-luc viability, GF-AFC fluorescence, 24 h;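 further: potency means the concentration at half of the fitted maximal effect; 0% = DMSO-treated cells and -100% = medium-only wells without cells; nearly all actives have a fitted effect of over 30% in size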
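Cytotoxicity counterscreen: after 24 h compound treatment of genome-edited SNCA-luciferase HEK-293 cells, live-cell protease substrate GF-AFC read by fluorescence after 30 min; activity scaled between DMSO (0%) and medium-only (-100%), curves Hill-fitted.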
IP6K1 inhibitor = IP6K1 kinase inhibition. IP6K1 kinase, ADP-Glo luminescence, 2 h; active compounds read low. activity change, % (series mostly up to about 58 µM). 140,000 tested, 0.81% active. AID 1645851; in the data active means activity change below about -25%
Target sequence (Q92551 whole entry, looked up): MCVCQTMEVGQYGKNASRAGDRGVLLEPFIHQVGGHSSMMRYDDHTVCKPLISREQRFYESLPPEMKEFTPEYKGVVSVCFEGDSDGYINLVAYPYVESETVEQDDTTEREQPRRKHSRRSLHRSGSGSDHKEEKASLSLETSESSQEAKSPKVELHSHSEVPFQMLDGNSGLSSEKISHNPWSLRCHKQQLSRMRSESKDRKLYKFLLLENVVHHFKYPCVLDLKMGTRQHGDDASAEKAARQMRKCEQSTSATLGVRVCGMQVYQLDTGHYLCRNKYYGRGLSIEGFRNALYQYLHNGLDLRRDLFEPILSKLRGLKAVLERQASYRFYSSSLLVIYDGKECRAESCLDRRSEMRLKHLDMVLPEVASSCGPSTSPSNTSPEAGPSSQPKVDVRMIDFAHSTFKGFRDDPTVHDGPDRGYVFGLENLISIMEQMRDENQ
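ADP-Glo luminescence measures ADP made by human IP6K1 during a 2 h RT reaction with ATP/IP6 (mix at 1.3 mM/130 uM); top library doses 57.5 and 19.1 uM final.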
Luciferase inh = Photinus pyralis luciferase inhibition; Potency, µM (top dose mostly 115 µM), usual class: inhibitors; 76,000 tested, 2.5% active; purified P. pyralis luciferase, luminescence, biochemical; further: potency means the concentration at half of the fitted maximal effect; nearly all actives have a fitted effect of over 65% in size
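FLuc 10nM, D-luciferin 10uM, ATP 10uM, Mg acetate 10mM, Tris acetate pH 7.5, Tween/BSA; cpd qHTS; enzyme added last; CCD luminescence.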
SNCA expr inhib = SNCA gene expression inhibition; Potency, µM (doses to about 57.2 µM), for the others: at the highest dose activity change, negative = inhibition, hits mostly inhibitors; 140,000 tested, 0.17% active; HEK-293 SNCA-luciferase knock-in, luminescence, 24 h;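 further: potency means the concentration at half of the fitted maximal effect; plate controls were DMSO cells for no effect and cell-free wells for full effect; nearly all actives have a fitted effect of over 45% in size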
3T3 cytotox = NIH 3T3 cell cytotoxicity | Potency, µM (doses to about 96.7 µM), for inactives: at the top dose activity change, negative = cytotoxicity, most hits filed as inhibitors | AID 1345082 | 94,000 tested, 4.3% active | NIH 3T3 viability, CellTiter-Glo ATP luminescence, 48-72 h; further: potency means the concentration at half of the fitted maximal effect; nearly all actives have a fitted effect of over 55% in size
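Viability of NIH 3T3 cells after 48 or 72 hr compound treatment at 37 °C was assessed by CellTiter-Glo, with luminescence imaged following a 10 min room-temperature step.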
Active calls of the source: *; i = inactive; ? = inconclusive; · = not tested or not shown; ! = a repeat was not active; [ ] = another dose, or the depositor's remark. Shown are actives, neighbours in structure and some others; about 7.3% of the full set was active somewhere. Unless noted, the call rests on the fitted dose curve; in most records, active means well fitted curve in the direction sought with a large enough effect; inconclusive means small, poorly fitted or top-dose-only effect, or another doubt; inactive means no such curve, though single readings can be large; an effect the other way counts as inactive or inconclusive. Unless noted, on the % scale 0 is the no-effect control and ±100 the full control effect.

SMILES	HEK293 tox	SNCA viab count	IP6K1 inhibitor	Luciferase inh	SNCA expr inhib	3T3 cytotox
O=c1ncn(CC2CC2)c2ccc(N3CCC(c4ccccc4)CC3)nc12	?	-1%[87.6 µM]	11	56µM*	10%[87.6 µM]	-22%[138 µM]
CCn1cc(-c2ccc(C)cc2)cc1C(=O)N1CCN(c2ccccn2)CC1	32µM*	-28%	-3	i	-28%	35µM*
Cc1ccc(Nc2sc(C(=O)c3ccccc3)c(N)c2C(N)=O)cc1	·	-16%	19	·	-22%	·
COc1cccc(C(=O)N2CCC3(C2)NC(=O)N(Cc2ccc(Cl)cc2)C3=O)c1 (configuration not stated)	?	10%	-16	i	-8%	?
O=C(O)c1ccc(CC2CCN(C(=O)c3cccc(-n4cccn4)c3)C2)cc1 (configuration not stated)	4%	-5%	8	i	8%	?
Cc1cc(C)cc(-c2ccc(CN3CCCC(c4nc5ccc(F)cc5c(=O)[nH]4)C3)cc2)c1 (configuration not stated)	40µM*!	-6%	25	i	?	18µM*
CNC(=O)[C@H]1C[C@]2(CCCCN(C)C2=O)N(C(=O)C2CC2)[C@H]1c1ccco1	i	·	-7	·	·	?
O=C(NCCc1ccccc1)Nc1cccc(-c2ccc(N3CCCCC3)nn2)c1	?	-4%	-10	0.25µM*	?	-27%
Cc1nc(NCCN2CCOC2=O)c2sccc2n1	-27%	5%	7	i	-25%	-6%
Cc1ccc(NC(=O)Nc2ccc(C)n(CC(=O)Nc3ccc(C)cc3C)c2=O)cc1	-5%	15%	-6	?	116%	2%
CN1CC(=O)N(C2CCCC2)Cc2c1ncnc2N1CCN(c2ncccn2)CC1	-24%	2%	7	i	26%	-21%
O=C1Nc2ccc(-c3ccc(Cl)cc3)cc2C(=O)N2CCN(C(=O)C3CCCCC3)C[C@H]12	40µM*	-19%	-8	i	?	?
C[C@]1(CO)[C@H]2Cc3sc(NC(=O)c4ccc(F)cc4)nc3[C@@H](CC(=O)NC3CCCC3)[C@]2(C)CC[C@H]1O	?	-15%	-10	i	-6%	45µM*
COc1cccc(CN2CCNC(=O)C2CC(=O)NCc2ccon2)c1OC (configuration not stated)	i	5%	10	i	?	-3%
O=C(NC1CCCCCC1)C1CCN(C(=O)c2ncn3c2COC(c2ccc(F)cc2)C3)CC1 (configuration not stated)	4%	-6%	3	i	12%	i
O=C1CC2(CCN(Cc3ccc(F)cc3)CC2)Oc2ccccc21	50µM*	-8%[87.6 µM]	15	i	9%[87.6 µM]	?
COc1ccc(Nc2ccnc(N3CCN(C(=O)c4ccc(C)cc4)CC3)n2)cc1	13µM*	?	15	·	-26%	32µM*
O[C@@H]1C[C@@H](c2nc(-c3ccc4c(c3)OCO4)no2)N(CC2CC2)C1	?	6%[87.6 µM]	17	22µM*	112%[87.6 µM]	-27%[174 µM]
O=C(CNC(=O)c1cccc(-c2ccc(C(F)(F)F)cc2)c1)NCCc1ccc(Cl)cc1	16µM*	-1%[12.5 µM]	-7	·	-19%	-23%
Cc1cccc(N2CCN(C(=O)c3noc(-c4ccc[nH]c4=O)n3)CC2)c1C	?	1%	0	i	-9%	?
COc1ccc(CN2CC3(CCN(S(=O)(=O)c4ccc(F)cc4)CC3)C2=O)cc1	89µM*	-6%	2	i	1%	-23%
Cc1noc(-c2cccs2)c1C(=O)NCCc1cccs1	?	0%	-12	i	-1%	-27%

Screening data (PubChem)
